The values that follow come from PubChem BioAssay AID868 (SRMLSC, 2007).

Molecules are shown by their SMILES. Among all 190,000 compounds or so, about 3,500 (1.8%) were called active. The sample as a whole holds a higher share of actives than the screen did. Values without a mark were called inactive.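 The calls were made as follows: active = inhibition above a set limit, 3 SD over mean compound inhibition (cut at about 8.4% in these data); inactive = the rest.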

The experiment is described as follows: RAM signaling blockers in budding yeast – dse1pr::URA3 reporter, 5-FOA selection, primary screen (AID 868).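 Also: 0% = DMSO-only wells with no growth and 100% = 10 µM 1-NA-PP1 full growth.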 The following applies: S. cerevisiae dse1pr::URA3 reporter, 5-FOA growth OD615, 2 d; at 50 µM; active compounds read high; analog-sensitive cbk1-as2 kinase mutant strain.
Turning to `CN(C)CCOc1cccc(Br)c1`, the inhibition was 1.41%.

`CCCC1NC(=S)NC(C)=C1C(C)=O` (stereo unspecified): the inhibition was 1.13%.

Turning to `Cc1cc(C2=NNC(=Nc3ccc(S(=O)(=O)N4CCOCC4)cc3)SC2)c(C)n1CC1CCCO1` (stereo unspecified), the inhibition was 5.9%.

In the case of `Cc1ccsc1C1C(C#N)=C(N)OC2=C1C(=O)CC(C)(C)C2` (stereo unspecified), the inhibition was 1.24%.

`CCOC(=O)CC1C(=O)NCCN1C(=O)COc1ccc(Br)cc1C` (stereo unspecified): the inhibition is -0.4%.

Take `COc1ccc(C(=O)NC(=S)Nc2ccc(N3CCCC3)cc2)cc1OC`: the inhibition was 12.4% (active).

Regarding `CCN(CC)S(=O)(=O)c1ccc(N(C)CCc2ccc(OC)c(OC)c2)nc1`, the inhibition was 1.33%.

Consider `CN(CC(=O)N1CCN(c2ccccc2)CC1)S(=O)(=O)c1cccs1`, for which the inhibition was 1.71%.

For the compound `COc1cc(C2C(C(=O)c3ccc(C)o3)=C(O)C(=O)N2Cc2cccnc2)ccc1O` (stereo unspecified), the inhibition was 0.23%.

Regarding `CCOC(=O)C(NC(C)=O)C(=O)Nc1ccc(OC)cc1` (stereo unspecified), the inhibition is 1.23%.

As for `N/C(=N\OC(=O)COc1ccc([N+](=O)[O-])cc1)c1ccc(Br)cc1`, the inhibition was 2.29%.

For `Fc1ccc(-c2nnc(CSc3nnc(-c4ccc5c(c4)OCO5)o3)o2)cc1`, the inhibition was 3.54%.

`CCCCC(C(=O)OCC(=O)c1ccc(OC)cc1)N1C(=O)c2ccccc2C1=O` (stereo unspecified): the inhibition is 12.2% (active).

`COc1cccc(C(=O)Nc2cc3c(cc2Br)OCCCO3)c1`: the inhibition was 1.75%.

On to `Cc1nn(-c2ccccc2)c(Cl)c1/C=C/C(=O)c1ccc(O)cc1`, for which the inhibition is 8.5% (active).

As for `COc1ccc(-c2nc(-c3ccccc3)no2)c(OC)c1`, the inhibition was -0.68%.

For the compound `Cc1cc(C(=O)N/N=C/c2ccccc2[N+](=O)[O-])c(C)o1`, the inhibition is 1.55%.

On to `CCN(CC)CC1(O)CCN(C(=O)c2ccc(Cl)c(Cl)c2)CC1`, for which the inhibition was 1.77%.

For `Cc1cc(/C=C2/SC(=O)N(CC(=O)OC(C)C)C2=O)c(C)n1C`, the inhibition is 4.99%.

With `COc1ccc(OC)c(C2C3=C(N=c4s/c(=C\c5cccc(O)c5)c(=O)n42)c2ccccc2CC3)c1` (stereo unspecified), the inhibition is 12.7% (active).

Consider `O=C(Nc1ccn(Cc2ccccc2)n1)c1cccc(F)c1`, for which the inhibition is 0%.

`CCc1c(C)sc(NC(=O)c2ccc(Br)o2)c1C(=O)OC`: the inhibition was 9.13% (active).

In the case of `CC1CCCCC1NC(=O)COC(=O)Cc1ccc(Br)cc1` (stereo unspecified), the inhibition is 1.96%.

Take `CCC(C(=O)OCC(=O)Nc1c(Cl)cc(Cl)cc1Cl)c1ccccc1` (stereo unspecified): the inhibition is 12.2% (active).

For `Cc1ccc(CCC(=O)Nc2ncc(Cc3cc(Cl)ccc3Cl)s2)o1`, the inhibition was 14% (active).

As to `CCC/C=C(\CCC)C(NC(=O)Cc1ccccc1)c1ccc(C(=O)OC)cc1` (stereo unspecified), the inhibition is 8.71% (active).

With `CSCC(=O)N1CCCC(C(=O)c2cc(F)ccc2F)C1` (stereo unspecified), the inhibition was 0.37%.

Consider `CC(Sc1nnnn1C)C(=O)NC(=O)NC1CCCCC1` (stereo unspecified), for which the inhibition was 0.61%.

On to `CCNC(=O)CC1C(=O)N(c2ccc(F)cc2)C(=O)N1Cc1cccs1` (stereo unspecified), for which the inhibition was 0.28%.

Turning to `Cc1ccc(-n2nc(C)c(/C=N/NC(=O)c3cccs3)c2Cl)cc1`, the inhibition was 5.29%.

Regarding `O=C(NCc1ccccc1)[C@H]1C[C@@H]1[C@H](NP(=O)(c1ccccc1)c1ccccc1)c1ccccc1`, the inhibition was 19% (active).

Regarding `Cc1nn(-c2ccccc2)c(C)c1NC(=O)CCl`, the inhibition is 3.63%.

As to `N#C/C(=C\c1ccccc1C(F)(F)F)C(=O)Nc1ccccc1F`, the inhibition was 1.21%.

For the compound `CCOC(=O)C1(CC2CCCCO2)CCN(Cc2nc(-c3cccs3)oc2C)CC1` (stereo unspecified), the inhibition was 0.26%.

Take `CC(C)(C)c1ccc(/C=C2\SC(=O)N=C2N)cc1`: the inhibition was 3.69%.

With `COc1ccc(-c2ccc(CCC(=O)O)n2NC(=O)c2ccc(C(C)(C)C)cc2)cc1`, the inhibition is 5.38%.

Turning to `N#Cc1nc(Cc2ccccc2)oc1NCCc1ccccc1`, the inhibition was 2.28%.

For `COc1ccc(/C=C/C(=O)Nc2ccc3c(c2)OCCO3)cc1OC`, the inhibition was 1.12%.

As to `Cc1ccccc1CSCCNC(=O)c1ccc(Cl)c(S(=O)(=O)N2CCOCC2)c1`, the inhibition was 7.41%.

Turning to `N#Cc1nc(Cc2cccc3ccccc23)oc1NCc1ccc2c(c1)OCO2`, the inhibition is 11% (active).

On to `CCn1c(=O)cc(O)c2ccccc21`, for which the inhibition is -0.4%.

Take `CC(C)c1cc(NCc2ccccn2)n2c(nc3ccccc32)c1C#N`: the inhibition is -0.26%.

As for `CC(=O)c1c(Nc2ccccc2)sc(C(=O)c2ccccc2)c1C`, the inhibition is 13.4% (active).

`O=C(Oc1cccc(O)c1)C1CCCCC1`: the inhibition was -0.74%.

Take `COc1ccc(NC(=O)C2CCCN(S(=O)(=O)c3cccc4cccnc34)C2)cc1OC` (stereo unspecified): the inhibition was -0.46%.

For the compound `COCCN1C(=O)N[C@@H](c2ccccc2)C(C(=O)OC)=C1C`, the inhibition was 0.8%.

In the case of `O=C(CSc1nnc2scc(-c3ccc(F)cc3)n12)NCc1ccco1`, the inhibition is 9.95% (active).

Regarding `O=[N+]([O-])c1cc(S(=O)(=O)Nc2cccc(Cl)c2)ccc1N=Nc1c(O)[nH]c2ccccc12`, the inhibition is 7.97%.

As for `NC(=O)COC(=O)c1cc(S(=O)(=O)N2CCN(c3ccccc3)CC2)ccc1Cl`, the inhibition is 5.02%.

Turning to `CSc1c(SCc2ccccc2)cnn(Cc2ccccc2)c1=O`, the inhibition is 1.14%.

For `COc1ccc(C)cc1NC(=S)Nc1ccccc1SC`, the inhibition is 0.14%.

Regarding `O=C1OCC2=C1C(c1ccccc1)CC(=O)N2c1cccc(F)c1` (stereo unspecified), the inhibition is 0.77%.

Regarding `O=C(COc1cccc2ccccc12)Nc1cc(S(=O)(=O)N2CCOCC2)ccc1N1CCOCC1`, the inhibition is 3.39%.

With `Cc1nn(-c2ccccn2)c2c1C(c1ccncc1)C1=C(CC(C)(C)CC1=O)N2` (stereo unspecified), the inhibition was -0.66%.

In the case of `NS(=O)(=O)c1ccc(NC(=O)COC(=O)CCc2c[nH]c3ccccc23)cc1`, the inhibition is 1.13%.

`COc1cccc2cc(/C(C)=N/NC(=O)c3ccco3)oc12`: the inhibition was 1.11%.

Take `CCNC(=S)N(CCc1c(C)[nH]c2ccc(C)cc12)Cc1ccco1`: the inhibition was 9.53% (active).

Regarding `COc1ccc2c(CC(=O)Nc3nnc(C4CC4)s3)coc2c1`, the inhibition is 3.72%.

`Nc1ccc(-c2nnc(-c3ccc(-c4ccccc4)cc3)o2)cc1`: the inhibition was 6.59%.

Regarding `COC(=O)[C@H](Cc1ccccc1)NC(=O)[C@@H]1C[C@H]1[C@@H](NC(=O)OCc1ccccc1)c1ccccc1`, the inhibition is 1.21%.

As to `CC(O)C(NS(=O)(=O)c1ccc(Cl)cc1)C(=O)OCc1cc([N+](=O)[O-])cc2c1OCOC2` (stereo unspecified), the inhibition was 14.1% (active).
